Some of the results follow. Inconclusive results are not listed. The source made the active and inactive calls. The call rests on the fitted dose curve; in most records, active means well fitted inhibition curve with a large enough effect; inconclusive means small, poorly fitted or top-dose-only effect, or effect the other way, or another doubt; inactive means no such curve, though single readings can be large or run the other way.
Each compound was assayed against Dual specificity mitogen-activated protein kinase kinase 1 (Homo sapiens) (UniProt Q02750) (assay: Assay for Inhibitors of the ERK Signaling Pathway using a Homogeneous Screening Assay: MEK Inhibition). Settings: series mostly up to 76.9 µM; activity change, negative = inhibition: at the top concentration.
Chain of Dual specificity mitogen-activated protein kinase kinase 1 (Homo sapiens) (Q02750 whole entry, looked up): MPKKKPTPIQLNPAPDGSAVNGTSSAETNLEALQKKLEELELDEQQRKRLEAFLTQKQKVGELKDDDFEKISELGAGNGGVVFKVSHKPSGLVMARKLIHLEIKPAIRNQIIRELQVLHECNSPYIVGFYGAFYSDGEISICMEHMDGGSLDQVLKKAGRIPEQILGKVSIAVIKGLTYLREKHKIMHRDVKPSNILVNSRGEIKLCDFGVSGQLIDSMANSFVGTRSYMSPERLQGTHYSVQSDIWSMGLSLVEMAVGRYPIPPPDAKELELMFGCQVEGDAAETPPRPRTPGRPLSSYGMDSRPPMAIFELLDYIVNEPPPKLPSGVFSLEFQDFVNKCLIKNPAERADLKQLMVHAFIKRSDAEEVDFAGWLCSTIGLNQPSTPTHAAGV
Description: qHTS Assay for Inhibitors of the ERK Signaling Pathway using a Homogeneous Screening Assay
NIH Chemical Genomics Center [NCGC]
NIH Molecular Libraries Screening Centers Network [MLSCN]
Assay Submitter (PI): Dr. Wei Zheng, NCGC/NIH
The Ras/extracellular-signal-regulated kinase (ERK) mitogen activated protein (MAP) kinase signaling pathway (ERK1/2 cascade) plays is a key role in transmitting signals from the cell surface to the nucleus (Nishida and Gotoh 1993; Chang and Karin, 2001). The cascade is initiated by the small G-protein Ras, which recruits Raf […], where activation occurs. Alternatively, this pathway can be activated by elevating intracellular cAMP.
Activation of the ERK pathway is essential in increased cell division and cell survival. Sustained and constitutive activation of the ERK pathway, however, has been linked to uncontrolled cell proliferation, increased cell survival, and tumor progression. Thus, the ERK has been as an attractive target for cancer chemotherapy in the past few years (Sebolt-Leopold and Herrera, 2004). Given its physiological and pathological importance, assessment of ERK phosphorylation has been broadly performed in both basic research and drug discovery. Most assays for the measurement of ERK phosphorylation use the antibody-based detection methods, such as western blot and ELISA. These assays require multiple reagent additions with cell wash steps and are not suitable for high-throughput screening.
The current cell-based ERK phosphorylation assay was performed using AlphaScreen platform. AlphaScreen is a two bead-based proximity-dependent chemical energy transfer luminescent assay platform. The assay reagents (ERK SureFire(TM) kit) were supplied from TGR BioSciences (Australia). […]
The HTRF kinase assay (components supplied as kit by Cisbio) was chosen for the EGFR and EGFR mutant enzyme assays that applied the time resolved fluorescence resonance energy transfer (TR-FRET) principle. […]

Activity change, negative = inhibition, inactive:
CCCNc1ncnc2sc(C)c(C)c12 -6.81%, O=[N+]([O-])c1ccccc1N/N=C1\CCc2ccccc21 -2.01%, CN(C)c1cc2c(Nc3ccc4c(cnn4Cc4ccccc4)c3)ncnc2cn1 -11.3%

Reference: PubChem BioAssay AID1732 (National Center for Advancing Translational Sciences (NCATS), 2009)
